Data taken from the supplement of paper PMC9694430.

Assays:
Assay in all cases: thermal shift delta Tm vs DMSO control; higher = stronger stabilization (binding)
Details in all cases: 12.5 µM; protein concentration 2 µM
LOC_OS02G45750-cb003 = system: LOC_OS02G45750-cb003
Method in brief: (§1)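 The melting temperature shift given here is a triplicate mean, measured against protein that received only DMSO. Melting temperatures came from Boltzmann fits of differential scanning fluorimetry data on E. coli-expressed, purified rice kinase domain constructs. Each 19.5 μl well contained 2 μM kinase, 100 mM potassium phosphate pH 7.5, 150 mM NaCl, 10% glycerol, 5 × SYPRO Orange and compound in DMSO. Plates were scanned from 25°C to 95°C at 0.05°C/s.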

LOC_OS02G54510-cb004 = system: LOC_OS02G54510-cb004
Method in brief: as §1

LOC_OS03G04050-cb001 = system: LOC_OS03G04050-cb001
Method in brief: as §1

LOC_OS03G12390-cb001 = system: LOC_OS03G12390-cb001
Method in brief: as §1

LOC_OS03G27990-cb004 = system: LOC_OS03G27990-cb004
Method in brief: as §1

LOC_OS03G50450-cb001 = system: LOC_OS03G50450-cb001
Method in brief: as §1

LOC_OS03G50810-cb003 = system: LOC_OS03G50810-cb003
Method in brief: as §1

LOC_OS04G35114-cb001 = system: LOC_OS04G35114-cb001
Method in brief: as §1

LOC_OS04G38480-cb003 = system: T1, LOC_OS04G38480-cb003
T1 sequence (whole entry): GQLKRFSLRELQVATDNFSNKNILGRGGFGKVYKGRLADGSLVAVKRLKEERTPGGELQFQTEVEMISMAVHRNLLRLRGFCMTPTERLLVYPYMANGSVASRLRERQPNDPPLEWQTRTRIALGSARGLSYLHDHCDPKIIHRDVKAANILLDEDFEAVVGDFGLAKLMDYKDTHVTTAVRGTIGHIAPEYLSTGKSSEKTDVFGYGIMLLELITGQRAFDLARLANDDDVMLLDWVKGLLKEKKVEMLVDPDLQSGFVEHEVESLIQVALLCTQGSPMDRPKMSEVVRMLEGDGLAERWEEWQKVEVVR
Method in brief: as §1

LOC_OS04G41100-cb001 = system: T2, LOC_OS04G41100-cb001
T2 sequence (whole entry): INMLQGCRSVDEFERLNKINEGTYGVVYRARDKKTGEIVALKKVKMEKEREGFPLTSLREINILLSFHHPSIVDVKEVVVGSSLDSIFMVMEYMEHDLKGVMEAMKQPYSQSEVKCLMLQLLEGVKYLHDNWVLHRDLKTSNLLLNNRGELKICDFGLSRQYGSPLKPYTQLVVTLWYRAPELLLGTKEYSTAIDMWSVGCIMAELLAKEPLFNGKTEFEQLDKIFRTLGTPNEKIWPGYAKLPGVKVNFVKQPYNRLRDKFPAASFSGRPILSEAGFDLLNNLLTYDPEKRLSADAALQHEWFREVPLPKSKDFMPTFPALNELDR
Method in brief: as §1

Structure (SMILES): CC(C)N(CCC(=O)c1ccc2ccccc2c1)Cc1ccccc1
- thermal shift delta Tm (LOC_OS02G45750-cb003): -0.52 °C
- thermal shift delta Tm (LOC_OS02G54510-cb004): -0.55 °C
- thermal shift delta Tm (LOC_OS03G04050-cb001): 0.06 °C
- thermal shift delta Tm (LOC_OS03G12390-cb001): -6.73 °C
- thermal shift delta Tm (LOC_OS03G27990-cb004): -1 °C
- thermal shift delta Tm (LOC_OS03G50450-cb001): 0.58 °C
- thermal shift delta Tm (LOC_OS03G50810-cb003): -1.55 °C
- thermal shift delta Tm (LOC_OS04G35114-cb001): -1.2 °C
- thermal shift delta Tm (LOC_OS04G38480-cb003): 0.27 °C
- thermal shift delta Tm (LOC_OS04G41100-cb001): 2.52 °C

Structure (SMILES): NC(=O)c1ncn([C@@H]2O[C@H](CO)[C@@H](O)[C@H]2O)c1N [AICAR (Acadesine)]
- thermal shift delta Tm (LOC_OS02G45750-cb003): 0.81 °C
- thermal shift delta Tm (LOC_OS02G54510-cb004): 0.42 °C
- thermal shift delta Tm (LOC_OS03G04050-cb001): 0.68 °C
- thermal shift delta Tm (LOC_OS03G12390-cb001): 0.15 °C
- thermal shift delta Tm (LOC_OS03G27990-cb004): 0.5 °C
- thermal shift delta Tm (LOC_OS03G50450-cb001): 0.66 °C
- thermal shift delta Tm (LOC_OS03G50810-cb003): 0.55 °C
- thermal shift delta Tm (LOC_OS04G35114-cb001): 0.59 °C
- thermal shift delta Tm (LOC_OS04G38480-cb003): 0.31 °C
- thermal shift delta Tm (LOC_OS04G41100-cb001): 0.46 °C

Structure (SMILES): COC(=O)Nc1ccc(-c2nc(N3CCOCC3)c3cnn(C4CCN(C(=O)OC)CC4)c3n2)cc1
- thermal shift delta Tm (LOC_OS02G45750-cb003): 0 °C
- thermal shift delta Tm (LOC_OS02G54510-cb004): -0.07 °C
- thermal shift delta Tm (LOC_OS03G04050-cb001): 0.1 °C
- thermal shift delta Tm (LOC_OS03G12390-cb001): 0.08 °C
- thermal shift delta Tm (LOC_OS03G27990-cb004): -0.05 °C
- thermal shift delta Tm (LOC_OS03G50450-cb001): 0.08 °C
- thermal shift delta Tm (LOC_OS03G50810-cb003): 0.17 °C
- thermal shift delta Tm (LOC_OS04G35114-cb001): 0.06 °C
- thermal shift delta Tm (LOC_OS04G38480-cb003): 0.81 °C
- thermal shift delta Tm (LOC_OS04G41100-cb001): 0.47 °C

Structure (SMILES): O=C(NOCC1CC1)c1ccc(F)c(F)c1Nc1ccc(I)cc1Cl
- thermal shift delta Tm (LOC_OS02G45750-cb003): 0.27 °C
- thermal shift delta Tm (LOC_OS02G54510-cb004): -0.05 °C
- thermal shift delta Tm (LOC_OS03G04050-cb001): 1.06 °C
- thermal shift delta Tm (LOC_OS03G12390-cb001): 0.75 °C
- thermal shift delta Tm (LOC_OS03G27990-cb004): 0.28 °C
- thermal shift delta Tm (LOC_OS03G50450-cb001): 0.46 °C
- thermal shift delta Tm (LOC_OS03G50810-cb003): 0.83 °C
- thermal shift delta Tm (LOC_OS04G35114-cb001): 0.12 °C
- thermal shift delta Tm (LOC_OS04G38480-cb003): 1.28 °C
- thermal shift delta Tm (LOC_OS04G41100-cb001): 0.9 °C

Structure (SMILES): C[C@H](NC(=O)c1c(N)nn2cccnc12)c1cc2cccc(C#Cc3cnn(C)c3)c2c(=O)n1-c1ccccc1
- thermal shift delta Tm (LOC_OS02G45750-cb003): 1.18 °C
- thermal shift delta Tm (LOC_OS02G54510-cb004): 0.33 °C
- thermal shift delta Tm (LOC_OS03G04050-cb001): 0.47 °C
- thermal shift delta Tm (LOC_OS03G12390-cb001): -0.11 °C
- thermal shift delta Tm (LOC_OS03G27990-cb004): 0.46 °C
- thermal shift delta Tm (LOC_OS03G50450-cb001): 0.63 °C
- thermal shift delta Tm (LOC_OS03G50810-cb003): 0.32 °C
- thermal shift delta Tm (LOC_OS04G35114-cb001): 0.21 °C
- thermal shift delta Tm (LOC_OS04G38480-cb003): 1.13 °C
- thermal shift delta Tm (LOC_OS04G41100-cb001): 0.04 °C

Structure (SMILES): Cc1cc(C(=O)Nc2nc3cccc(Cl)c3n2[C@@H]2CCCCN(C(=O)/C=C/CN(C)C)C2)ccn1 [Nazartinib (EGF816, NVS-816)]
- thermal shift delta Tm (LOC_OS02G45750-cb003): 0.42 °C
- thermal shift delta Tm (LOC_OS02G54510-cb004): 0.81 °C
- thermal shift delta Tm (LOC_OS03G04050-cb001): 0.51 °C
- thermal shift delta Tm (LOC_OS03G12390-cb001): 2.23 °C
- thermal shift delta Tm (LOC_OS03G27990-cb004): 1.56 °C
- thermal shift delta Tm (LOC_OS03G50450-cb001): 0.64 °C
- thermal shift delta Tm (LOC_OS03G50810-cb003): 0.51 °C
- thermal shift delta Tm (LOC_OS04G35114-cb001): 1.87 °C
- thermal shift delta Tm (LOC_OS04G38480-cb003): 2.14 °C
- thermal shift delta Tm (LOC_OS04G41100-cb001): 0.6 °C

Structure (SMILES): C[C@@]1(C(=O)Nc2ccc(F)nc2)CCCN1c1nc(Nc2cc(C3CC3)n[nH]2)c2cccn2n1
- thermal shift delta Tm (LOC_OS02G45750-cb003): -1.4 °C
- thermal shift delta Tm (LOC_OS02G54510-cb004): 2.49 °C
- thermal shift delta Tm (LOC_OS03G04050-cb001): 0.25 °C
- thermal shift delta Tm (LOC_OS03G12390-cb001): 0.55 °C
- thermal shift delta Tm (LOC_OS03G27990-cb004): 0.21 °C
- thermal shift delta Tm (LOC_OS03G50450-cb001): -0.6 °C
- thermal shift delta Tm (LOC_OS03G50810-cb003): 1.17 °C
- thermal shift delta Tm (LOC_OS04G35114-cb001): 2.02 °C
- thermal shift delta Tm (LOC_OS04G38480-cb003): 1.6 °C
- thermal shift delta Tm (LOC_OS04G41100-cb001): 0.62 °C

Structure (SMILES): C[C@@H]1CN(CC(=O)Nc2ccc3c(c2)Cc2cccc(-c4cc(=O)cc(N5CCOCC5)o4)c2S3)C[C@H](C)O1
- thermal shift delta Tm (LOC_OS02G45750-cb003): 0.27 °C
- thermal shift delta Tm (LOC_OS02G54510-cb004): -0.11 °C
- thermal shift delta Tm (LOC_OS03G04050-cb001): 0.02 °C
- thermal shift delta Tm (LOC_OS03G12390-cb001): 0.37 °C
- thermal shift delta Tm (LOC_OS03G27990-cb004): -0.04 °C
- thermal shift delta Tm (LOC_OS03G50450-cb001): 0.03 °C
- thermal shift delta Tm (LOC_OS03G50810-cb003): 0.14 °C
- thermal shift delta Tm (LOC_OS04G35114-cb001): 0.37 °C
- thermal shift delta Tm (LOC_OS04G38480-cb003): -0.13 °C
- thermal shift delta Tm (LOC_OS04G41100-cb001): 0.23 °C

Structure (SMILES): COc1cc(-c2cc(-c3ccc(N4CCNCC4)cc3)cnc2C)cc(OC)c1OC
- thermal shift delta Tm (LOC_OS02G45750-cb003): 2.4 °C
- thermal shift delta Tm (LOC_OS02G54510-cb004): 0.19 °C
- thermal shift delta Tm (LOC_OS03G04050-cb001): 0.41 °C
- thermal shift delta Tm (LOC_OS03G12390-cb001): -0.01 °C
- thermal shift delta Tm (LOC_OS03G27990-cb004): 0.29 °C
- thermal shift delta Tm (LOC_OS03G50450-cb001): 0.65 °C
- thermal shift delta Tm (LOC_OS03G50810-cb003): 0.51 °C
- thermal shift delta Tm (LOC_OS04G35114-cb001): 2.27 °C
- thermal shift delta Tm (LOC_OS04G38480-cb003): 1.94 °C
- thermal shift delta Tm (LOC_OS04G41100-cb001): 0.29 °C

Structure (SMILES): CNC(=O)c1ccccc1Nc1cc(Nc2ccc(N3CCOCC3)cc2OC)ncc1C(F)(F)F
- thermal shift delta Tm (LOC_OS02G45750-cb003): 5.48 °C
- thermal shift delta Tm (LOC_OS02G54510-cb004): 0.23 °C
- thermal shift delta Tm (LOC_OS03G04050-cb001): 0.62 °C
- thermal shift delta Tm (LOC_OS03G12390-cb001): 7.78 °C
- thermal shift delta Tm (LOC_OS03G27990-cb004): 3.73 °C
- thermal shift delta Tm (LOC_OS03G50450-cb001): 0.25 °C
- thermal shift delta Tm (LOC_OS03G50810-cb003): 1.97 °C
- thermal shift delta Tm (LOC_OS04G35114-cb001): 6.3 °C
- thermal shift delta Tm (LOC_OS04G38480-cb003): 3.08 °C
- thermal shift delta Tm (LOC_OS04G41100-cb001): 0.19 °C
